RORg inh – blocks mouse ROR gamma transcriptional activity; Drosophila S2 Gal4-RORgamma UAS-luciferase reporter, 20 h; 310,000 tested, 5.4% active; Potency, µM (titrated, usually from 53.6 µM), for the others: top-dose activity change, negative = inhibition, hits mostly inhibitors; P51450; further: nearly all actives have a fitted effect of over 60% in size
Target sequence (P51450 whole entry, looked up, the tested form may be a part): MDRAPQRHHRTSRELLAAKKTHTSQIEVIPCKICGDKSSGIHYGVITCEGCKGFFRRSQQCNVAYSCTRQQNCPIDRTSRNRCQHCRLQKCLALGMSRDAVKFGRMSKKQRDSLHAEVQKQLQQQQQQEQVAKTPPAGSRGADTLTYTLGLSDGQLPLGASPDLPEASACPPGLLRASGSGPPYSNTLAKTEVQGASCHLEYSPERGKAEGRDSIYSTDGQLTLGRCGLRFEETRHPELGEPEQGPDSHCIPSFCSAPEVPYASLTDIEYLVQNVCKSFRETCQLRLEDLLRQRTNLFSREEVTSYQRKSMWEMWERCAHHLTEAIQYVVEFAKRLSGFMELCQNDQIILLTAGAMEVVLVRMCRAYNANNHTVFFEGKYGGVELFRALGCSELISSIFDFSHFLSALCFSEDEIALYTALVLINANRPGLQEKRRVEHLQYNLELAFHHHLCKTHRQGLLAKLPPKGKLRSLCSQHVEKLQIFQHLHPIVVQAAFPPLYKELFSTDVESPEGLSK
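A Gal4/UAS one-hybrid system in insect cells: metallothionein-promoter Gal4–ROR gamma fusion plus Photinus luciferase reporter. Copper sulfate 700 uM final, 20 hr ambient incubation, luminescent detection after 10 min with reagent.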
12-LOX inh – inhibitors of human 12S-lipoxygenase ALOX12; P18054; purified 12hLO, xylenol orange hydroperoxide absorbance; Potency, µM (doses to about 108 µM), without a hit: at the highest dose activity change, negative = inhibition, actives largely listed as inhibitors; 580,000 tested, 1.1% active
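Purified human 12hLO (150 nM final) in 25 mM Hepes, 0.01% Triton X-100, pH 7.0 was preincubated 15 min at room temperature with compound. Then 40 uM arachidonic acid was added, 30 min. Hydroperoxide was read by Fe-XO absorbance ratio 573/405 nm.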
VP16 counter – Gal4-VP16 reporter inhibition counter-screen. Potency, µM (doses to about 53.6 µM), for the others: top-dose activity, negative = inhibition, most hits filed as inhibitors. Drosophila S2 Gal4-VP16 UAS-luciferase, luminescence, 20 h. AID 2546. 310,000 tested, 3.5% active;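 further: Gal4-VP16 expression switched on by copper sulfate through the metallothionein promoter; nearly all actives have a fitted effect of over 50% in size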
TDP1 cell noCPT – qHTS for Inhibitors of human tyrosyl-DNA phosphodiesterase 1 (TDP1): qHTS in cells in absence of CPT; Potency, µM (doses to about 46.2 µM), inactives show top-dose activity change, negative = growth inhibition, most hits filed as inhibitors; 420,000 tested, 15% active; AID 686978, 2013; DT40 Tdp1-/- hTDP1 cells, no CPT, ATP luminescence, 48 h; further: nearly all actives have a fitted effect of over 55% in size
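Growth kinetics read by CellTiter-Glo luminescence after ≥48 hr at 37 °C. Cells: DT40 Tdp1-/- stably carrying human TDP1, 400 per well, compound exposure in the absence of CPT (DMSO vehicle).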
ELG1 repair inh – blocks ELG1-dependent DNA repair in HEK293T cells. Potency, µM (series often up to 46.1 µM), for inactives: at the highest dose activity change, negative = inhibition, usual class: inhibitors. AID 504467. 330,000 tested, 2.3% active. HEK293T ELG1-luciferase reporter, luminescence, 16 h; DNA damage induced by 5-fluorouridine; further: nearly all actives have a fitted effect of over 55% in size
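Cells (2,000 per well) received 5-fluorouridine plus test compound or DMSO and were incubated 16 hr at 37 °C, 5% CO2. Luciferase activity was read by luminescence 30 min after ONE-Glo addition; signal suppression marked inhibition of damage-induced ELG1 function.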
DT40 TDP1 CPT – DT40-hTDP1 cell growth loss with CPT | chicken DT40 Tdp1-/-;hTDP1 cells + 20 nM CPT, ATP luminescence, 48 h | Potency, µM (doses to about 46.2 µM), without a hit: at the top dose activity change, negative = growth inhibition, usual class: inhibitors | 420,000 tested, 12% active | AID 686979; further: nearly all actives have a fitted effect of over 55% in size
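Cell growth measured by CellTiter-Glo luminescence after a minimum 48 h, 37 C compound exposure with 20 nM CPT in Tdp1-knockout DT40 cells stably expressing hTDP1, seeded 400/well; qHTS titration format.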
An asterisk follows results filed as active; i = inactive; ? = inconclusive; . = no result given; [ ] = dose if it differs, or a comment. Sampled rows, rich in hits. Any-hit rate of the full collection: about 15%. The call rests on the fitted dose curve; in most records, active means well fitted curve in the direction sought with a large enough effect; inconclusive means small, poorly fitted or top-dose-only effect, or another doubt; inactive means no such curve, though single readings can be large; an effect the other way counts as inactive or inconclusive. On the % scale 0 is the no-effect control and ±100 the full control effect; potency means the concentration at half of the fitted maximal effect.

SMILES	RORg inh	12-LOX inh	VP16 counter	TDP1 cell noCPT	ELG1 repair inh	DT40 TDP1 CPT
CCOC1C(C2COC3(CCCCC3)O2)OC2OC3(CCCCC3)OC21 (stereo not drawn)	.	-10%	.	.	.	.
CC(C)(C)c1ccc(C2(C(=O)O)CC2)cc1	.	36%	.	.	.	.
Cc1cccc(-c2noc(CNC(=O)CN(C)S(=O)(=O)c3ccc4ccccc4c3)n2)c1	.	-2%	.	.	.	.
Cc1ccccc1-n1ncc2c1NC(=O)CC21C(=O)N(CC(N)=O)c2c(C)cccc21 (stereo not drawn)	.	10%	.	.	.	.
Cc1ccsc1C(=O)N1CC(Oc2ccc(-c3nc(-c4ccccc4)no3)cc2)C1	.	14%	.	.	.	.
CC(Sc1nc2ccccc2o1)C(=O)NC1CCCC1 (stereo not drawn)	.	-3%	.	.	.	.
O=C(O)c1cccc(N2C(=O)CCC2=O)c1	-16%	.	-1%	.	-2%	.
CC1(C(=O)NS(=O)(=O)C2CC2)CCCN(C(=O)COCc2ccccc2)C1 (stereo not drawn)	.	1%	.	2.3µM*	.	6.5µM*
COc1cccc(CN2CCCC3(Cc4ccccc4CNC3=O)C2)c1 (stereo not drawn)	.	2%[6.33 µM]	.	.	.	.
COCCOC1CCN(C(=O)c2ccc3oc(-c4cccc(F)c4)nc3c2)CC1	.	28%	.	.	.	.
O=C(NCC1CCN(Cc2cccc(Cl)c2)CC1)C1CCCN(c2ncnc3c2nc2n3CCCCC2)C1 (stereo not drawn)	21%	-25%	-6%	?	?	26µM*
COc1ccc(NC(=O)c2sc3nc4c(cc3c2N)CCCCCC4)c(OC)c1	.	-18%	.	?	.	?
Cc1ccc(/C=c2\sc3nc(-c4ccco4)nn3c2=O)o1	?	.	?	23µM*	3%	-73%
COC(=O)C1=C(C)N(Cc2ccccc2)C(=NCc2ccc3c(c2)OCO3)N[C@H]1c1ccccc1	0%	?	-7%	18µM*	?	?
Cc1ccc(C)c(NC(=S)NNC(=O)c2ccc(Br)o2)c1	?	17%	-22%	?	-2%	?
CCc1ccc(S(=O)(=O)c2cn(Cc3ccccc3F)c3cc(OC)c(OC)cc3c2=O)cc1	.	-1%	.	?	.	15µM*
CCOC(=O)c1sc(NC(=O)c2ccc(Br)o2)cc1C	?	-5%	-8%	16µM*	?	?
O=C(Nc1cccc(Cl)c1)N1N=CCC1c1ccccc1 (stereo not drawn)	-34%	149%	-12%	-8%	-9%	8%
COc1ccc(CN(C(=O)c2ccc(OCC(C)C)cc2)C2CCS(=O)(=O)C2)cc1 (stereo not drawn)	.	-22%	.	?	.	12µM*
COc1ccc(Nc2nc3cc(C)ccc3nc2NS(=O)(=O)c2ccc(C)cc2)cc1	.	9%	.	.	.	.
COc1ccccc1C1c2[nH]c3ccccc3c2CCN1Cc1cnc(C)s1 (stereo not drawn)	-24%	8%	-1%	18µM*	?	?
N#Cc1ccccc1-c1ccc(CSc2nnnn2-c2cccc(F)c2)cc1	.	-23%	.	.	.	.
Cc1ccc(Nc2cc(C)nc3ccc(C)cc23)cc1	-11%	-18%	1%	?	8.2µM*	?
CCc1nnc(NC(=O)c2ccc(S(=O)(=O)N(CCOC)CCOC)cc2)o1	2.2µM*	0%	6.3µM*	2%	3%	-4%
CCN(C(=O)CN1C(=O)S/C(=C\C=C\c2ccccc2)C1=O)C1CCS(=O)(=O)C1 (stereo not drawn)	-24%	1%	-4%	1.5µM*	1%	1.8µM*
SMILES	RORg inh	12-LOX inh	VP16 counter	TDP1 cell noCPT	ELG1 repair inh	DT40 TDP1 CPT
CC(C)CN(C(=O)CSc1ccc2ccccc2n1)C1CCS(=O)(=O)C1 (stereo not drawn)	.	3%	.	.	.	.
CCOc1ccc(NC(=O)c2c(NC(=O)CNCCN3CCOCC3)sc3c2CCC3)cc1	0.56µM*	i	0.1µM*	15µM*	?	?
Cc1cc(C)cc(N=c2c([N+](=O)[O-])nn(-c3ccc(Cl)cc3)n2O)c1	14%	-13%	1%[10 µM]	15µM*	?	9.2µM*
Cc1ccc(CSc2nnc(-c3cccc(S(=O)(=O)N4CCOCC4)c3)n2CC(C)C)cc1	?	-24%	-19%	8.2µM*	2%	13µM*
CC(=O)c1cccc(NC(=O)CN(c2ccc(C)cc2)S(=O)(=O)c2cccc3nonc23)c1	11%	0%	7%	?	-18%	?
CCOC(=O)C1=C(N2CCCCC2)c2cc3c(n2C1=O)CCCC3	12%	-5%	-1%	9.2µM*	?	?
N#Cc1ccc(N2CCN(CCCOCC(F)(F)F)CC2)c([N+](=O)[O-])c1	.	-28%	.	.	.	.
